Our source for the NF-kB reporter, IRF reporter and viability score values is the supplement of paper PMC10646978.

Molecules are shown by their SMILES. ± gives the standard deviation.

Common to all, as to conditions: modulator concentration 10 µM
The test system of test [1] is RAW-Dual (murine macrophage reporter line). Put plainly: NF-kB reporter (SEAP) activity fold change vs agonist alone; higher = enhanced NF-kB activity. An outline of the steps: (§1)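 Compound reached 10 μM final in each well by pin transfer, onto RAW-Dual murine macrophage reporter cells seeded at 50 000 per well in 384-well plates. After 1 hour at 37 °C, the cells were stimulated overnight with a PRR agonist. SEAP in the supernatant was read with QUANTI-Blue at 620 nm absorbance for NF-κB, and Lucia luciferase was read with QUANTI-Luc luminescence for IRF. Each signal was turned into fold change against the mean agonist-only control on the same plate, and two replicate plates were averaged with propagated errors.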

Test [2] has the same test system. The test is described as follows: IRF reporter (Lucia luciferase) activity fold change vs agonist alone; higher = enhanced IRF activity. An outline of the steps:
as §1

Test [3] shares this test system. Put plainly: viability score (confluency relative to resting cells, overnight) (fraction); higher = more viable, active = viable (0.7 or more). An outline of the steps:
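Two confluency masks, generated with IncuCyte software over all imaged wells, were applied to IncuCyte images of RAW-Dual macrophages. The cells, in 384-well plates, had been exposed overnight to 10 μM final compound. The viability score is confluency as a fraction of resting cells, and a compound met the cutoff only with both masks above 70% of resting cells.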

Where [4] appears, read: agonist: CpG ODN 1826 0.5 ug/mL.

`NC(N)=NN=Cc1ccc(OS(=O)(=O)c2ccccc2)cc1`: the NF-kB reporter was found to be 0.0965 ± 0.0075 in test [1] (setting [4]), 0.954 ± 0.048 in test [1] (agonist: LPS 0.1 ug/mL) and 1.18 ± 0.14 in test [1] (agonist: MPLA […]). Moreover, the results for the IRF reporter in test [2] (agonist: 3'3'-cGAMP 10 ug/mL), in test [2] (agonist: LPS 0.1 ug/mL) and in test [2] (agonist: MPLA […]) were 0.929 ± 0.044, 0.93 ± 0.058 and 1.04 ± 0.13, respectively. Also, the viability score in test [3] was 0.433 (inactive).
On to `COc1ccc(Cn2c(SC)nc3c(c2=O)C2(CCCCC2)Cc2ccccc2-3)cc1`, for which the NF-kB reporter in test [1] (setting [4]) turned out to be 1.43 ± 0.45; in test [1] (agonist: LPS 0.1 ug/mL), 0.856 ± 0.076; in test [1] (agonist: MPLA […]), 1.15 ± 0.2. Moreover, the values for the IRF reporter in test [2] (agonist: 3'3'-cGAMP 10 ug/mL), in test [2] (agonist: LPS 0.1 ug/mL) and in test [2] (agonist: MPLA […]) were 0.791 ± 0.099, 0.995 ± 0.076 and 1.33 ± 0.25, respectively. Besides, the viability score in test [3] is 0.989 (active).
`CC1=CC(=O)c2ccccc2C1=O`: the NF-kB reporter in test [1] (setting [4]) stood at 2.29 ± 0.12; in test [1] (agonist: LPS 0.1 ug/mL), 1.31 ± 0.11; in test [1] (agonist: MPLA […]), 1.81 ± 0.2. Further, the values for the IRF reporter in test [2] (agonist: 3'3'-cGAMP 10 ug/mL), in test [2] (agonist: LPS 0.1 ug/mL) and in test [2] (agonist: MPLA […]) were 0.357 ± 0.023, 3.57 ± 0.25 and 1.33 ± 0.4, respectively. For the same compound, in test [3], the viability score was 0.0798 (inactive).
In the case of `COc1cc(C=NN2C(=O)c3cccc4cccc(c34)C2=O)cc(Br)c1OC`, the NF-kB reporter amounted to 1.02 ± 0.08 in test [1] (setting [4]), 1.12 ± 0.062 in test [1] (agonist: LPS 0.1 ug/mL) and 0.967 ± 0.062 in test [1] (agonist: MPLA […]). The IRF reporter in test [2] (agonist: 3'3'-cGAMP 10 ug/mL) worked out at 1.01 ± 0.032; in test [2] (agonist: LPS 0.1 ug/mL), 1.51 ± 0.29; in test [2] (agonist: MPLA […]), 1.13 ± 0.17. Besides, the viability score in test [3] was 1.01 (active).
For the compound `NC(=NOC(=O)C(c1ccccc1)C1CCCC1)c1ccccn1` (stereo unspecified), the results for the NF-kB reporter in test [1] (setting [4]), in test [1] (agonist: LPS 0.1 ug/mL) and in test [1] (agonist: MPLA […]) were 0.796 ± 0.062, 0.857 ± 0.055 and 1.06 ± 0.1, respectively. Also, the IRF reporter in test [2] (agonist: 3'3'-cGAMP 10 ug/mL) is 0.613 ± 0.042; in test [2] (agonist: LPS 0.1 ug/mL) it was 1.38 ± 0.083; in test [2] (agonist: MPLA […]) it was 1.62 ± 0.15. For the same compound, the viability score in test [3] was 0.982 (active).
As to `O=c1cc(-c2ccccc2)oc2cc(O)c(O)c(O)c12`, the NF-kB reporter in test [1] (setting [4]) stood at 1.51 ± 0.5; in test [1] (agonist: LPS 0.1 ug/mL), 1.09 ± 0.075; in test [1] (agonist: MPLA […]), 1.2 ± 0.15. Also, the IRF reporter stood at 0.649 ± 0.034 in test [2] (agonist: 3'3'-cGAMP 10 ug/mL), 1 ± 0.15 in test [2] (agonist: LPS 0.1 ug/mL) and 0.967 ± 0.12 in test [2] (agonist: MPLA […]). Also, the viability score in test [3] was 0.992 (active).
Regarding `O=C(NCCCn1ccc2cccnc21)c1cccc(Br)c1`, the NF-kB reporter in test [1] (setting [4]) was found to be 0.84 ± 0.042; in test [1] (agonist: LPS 0.1 ug/mL) it was 1.12 ± 0.088; in test [1] (agonist: MPLA […]), 0.937 ± 0.045. For the same compound, the figures for the IRF reporter in test [2] (agonist: 3'3'-cGAMP 10 ug/mL), in test [2] (agonist: LPS 0.1 ug/mL) and in test [2] (agonist: MPLA […]) were 0.839 ± 0.081, 1.06 ± 0.12 and 1.03 ± 0.23, respectively. Moreover, the viability score in test [3] was 0.98 (active).
Turning to `O=C(NC1CCOCC1)N1CCOC(c2cc(Cl)cc(Cl)c2)C1` (stereo unspecified), the figures for the NF-kB reporter in test [1] (setting [4]), in test [1] (agonist: LPS 0.1 ug/mL) and in test [1] (agonist: MPLA […]) were 0.83 ± 0.036, 1.05 ± 0.083 and 1.09 ± 0.06, respectively. Further, the results for the IRF reporter in test [2] (agonist: 3'3'-cGAMP 10 ug/mL), in test [2] (agonist: LPS 0.1 ug/mL) and in test [2] (agonist: MPLA […]) were 0.971 ± 0.045, 1.35 ± 0.27 and 1.54 ± 0.52, respectively. Further, the viability score in test [3] is 0.968 (active).
For `CCS(=O)(=O)N1CCC(Oc2cc(C)nc(C)n2)CC1`, the NF-kB reporter was determined as 1.23 ± 0.07 in test [1] (setting [4]), 0.996 ± 0.086 in test [1] (agonist: LPS 0.1 ug/mL) and 0.963 ± 0.046 in test [1] (agonist: MPLA […]). For the same compound, the IRF reporter was found to be 0.982 ± 0.05 in test [2] (agonist: 3'3'-cGAMP 10 ug/mL), 1.05 ± 0.049 in test [2] (agonist: LPS 0.1 ug/mL) and 0.916 ± 0.093 in test [2] (agonist: MPLA […]). Moreover, the viability score in test [3] was 0.997 (active).
On to `CC(C)N(C)CCOC(=O)C(C)(c1ccccc1)c1ccccc1`, for which the NF-kB reporter in test [1] (setting [4]) was found to be 0.583 ± 0.047; in test [1] (agonist: LPS 0.1 ug/mL), 1.03 ± 0.068; in test [1] (agonist: MPLA […]), 0.957 ± 0.11. In addition, the IRF reporter was determined as 0.902 ± 0.069 in test [2] (agonist: 3'3'-cGAMP 10 ug/mL), 1.09 ± 0.12 in test [2] (agonist: LPS 0.1 ug/mL) and 0.965 ± 0.17 in test [2] (agonist: MPLA […]). In addition, in test [3], the viability score was 0.322 (inactive).
Turning to `O=C(CSc1nnnn1-c1ccccc1)NC12CC3CC(CC(C3)C1)C2`, the NF-kB reporter in test [1] (setting [4]) amounted to 1.01 ± 0.09; in test [1] (agonist: LPS 0.1 ug/mL) it was 0.967 ± 0.053; in test [1] (agonist: MPLA […]), 0.943 ± 0.059. Also, the IRF reporter is 0.96 ± 0.054 in test [2] (agonist: 3'3'-cGAMP 10 ug/mL), 1.12 ± 0.24 in test [2] (agonist: LPS 0.1 ug/mL) and 0.933 ± 0.058 in test [2] (agonist: MPLA […]). Besides, the viability score in test [3] is 1.02 (active).
On to `COc1cccc(N2C(=O)CN(Cc3ccccc3)C3CS(=O)(=O)CC32)c1` (stereo unspecified), for which the NF-kB reporter in test [1] (setting [4]) was 1.43 ± 0.078; in test [1] (agonist: LPS 0.1 ug/mL), 0.719 ± 0.057; in test [1] (agonist: MPLA […]), 1.49 ± 0.093. The figures for the IRF reporter in test [2] (agonist: 3'3'-cGAMP 10 ug/mL), in test [2] (agonist: LPS 0.1 ug/mL) and in test [2] (agonist: MPLA […]) were 0.322 ± 0.034, 0.237 ± 0.05 and 0.216 ± 0.075, respectively. In test [3], the viability score is 0.832 (active).
For `O=C(COc1ccc(Cl)cc1)Nc1ccc(OC(F)(F)F)cc1`, the NF-kB reporter is 1.03 ± 0.069 in test [1] (setting [4]), 1 ± 0.078 in test [1] (agonist: LPS 0.1 ug/mL) and 0.943 ± 0.043 in test [1] (agonist: MPLA […]). For the same compound, the IRF reporter in test [2] (agonist: 3'3'-cGAMP 10 ug/mL) was 0.989 ± 0.072; in test [2] (agonist: LPS 0.1 ug/mL), 0.973 ± 0.1; in test [2] (agonist: MPLA […]), 0.88 ± 0.18. For the same compound, the viability score in test [3] was 0.993 (active).
